According to PubChem BioAssay (Tox21):
Values without a mark were called inactive. Inconclusive results are not listed. Entries that show only a call come without a potency. Activity calls are given as the source filed them. Unless noted, the call rests on the fitted dose curve; in most records, active means well fitted curve in the direction sought with a large enough effect in the repeat runs; inconclusive means weak or mixed curves; inactive means no such curve, though single readings can be large; an effect the other way counts as inactive or inconclusive.

Key:
[1] = qHTS assay for small molecule agonists of the p53 signaling pathway (AID 651631; calls by dose curve; further: nearly all actives have a fitted effect of over 15% in size; further: potency means the concentration at half of the fitted maximal effect)
Method in brief: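 Agonist mode screen using a stably integrated beta-lactamase gene under p53 response elements in HCT-116 cells. Compound exposure lasts 16 h at 37 °C; fluorescence intensity is measured following 2 h FRET substrate loading.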

[2] = qHTS assay for small molecules that induce genotoxicity in human embryonic kidney cells expressing luciferase-tagged ATAD5 (AID 651632); further: nearly all actives have a fitted effect of over 15% in size
Method in brief: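 Concentration-response screen for ATAD5 upregulation in HEK293T luciferase reporter cells; 16 hr treatment at 37C, then luminescence after 30 min with Amplite at room temperature.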

[3] = qHTS assay for small molecule agonists of the p53 signaling pathway - cell viability (AID 651633; calls by dose curve; further: nearly all actives have a fitted effect of over 30% in size; further: potency means the concentration at half of the fitted maximal effect)
Method in brief: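 Viability counter-read: CellTiter-Glo luminescence (30 min, room temperature) in the same p53RE-bla plates. These plates had been exposed to compounds for 16 h at 37 C.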

[4] = qHTS assay for small molecules that induce genotoxicity in human embryonic kidney cells expressing luciferase-tagged ATAD5 - cell viability (AID 651634; calls by dose curve; further: nearly all actives have a fitted effect of over 25% in size)
Method in brief: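 15.5 hr compound or vehicle exposure of HEK293T cells expressing luciferase-tagged ATAD5 at 37C; live-cell protease activity is read by fluorescence after 30 min of CellTiter-Fluor.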

[5] = qHTS assay for small molecule disruptors of the mitochondrial membrane potential - cell viability (AID 720634; calls by dose curve;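 further: human HepG2 liver cancer cells; series mostly up to about 83 µM; nearly all actives have a fitted effect of over 20% in size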)
Method in brief: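 In this qHTS format, HepG2 cells plated overnight were pinned with compound, incubated 1 hr, and assayed for ATP luminescence with CellTiter-Glo after m-MPI dye addition.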

[6] = qHTS assay to test for compound auto fluorescence at 535 nm (green) in HepG2 cells (AID 720675)
[7] = qHTS assay to test for compound auto fluorescence at 590 nm (red) in HEK293 cells (AID 720679)
Method in brief: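 Red autofluorescence, HEK293 cells: 2,000 cells/well; attach 4-5 hr 37C; add 23 nL cpd or DMSO; incubate o/n 37C 5% CO2; read Ex540/Em590; Rose Bengal sodium reference.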

[8] = qHTS assay to test for compound auto fluorescence at 535 nm (green) in HEK293 cells (AID 720680)
[9] = qHTS assay to test for compound auto fluorescence at 460 nm (blue) in HEK293 cell free culture (AID 720681)
Method in brief: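 Blue fluorescence (Ex 405/Em 460 nm, triamterene-equivalent) was read immediately after pin transfer of compound or DMSO into medium (DMEM, 10% FBS) without cells.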

[10] = qHTS assay to test for compound auto fluorescence at 535 nm (green) in HEK293 cell free culture (AID 720682)
Method in brief: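 No cells present: wells hold DMEM supplemented with 10% FBS, into which compound or vehicle is pinned. Green emission is then recorded (485 nm excitation, 535 nm emission) and scaled to fluorescein.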

[11] = qHTS assay to test for compound auto fluorescence at 590 nm (red) in HEK293 cell free culture (AID 720683)
Method in brief: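 Red-channel autofluorescence of compounds in culture medium (DMEM, 10% FBS), no cells, measured at 540/590 nm. Rose Bengal sodium is the reference fluorophore for equivalence.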

[12] = qHTS assay to test for compound auto fluorescence at 590 nm (red) in HepG2 cell free culture (AID 720684)
Method in brief: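 Cell-free; medium MEM + 10% FBS; compound or DMSO added by pintool; read Ex 540/Em 590 nm; Rose Bengal sodium as red reference fluorophore.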

[13] = qHTS assay to test for compound auto fluorescence at 460 nm (blue) in HepG2 cell free culture (AID 720685)
Method in brief: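 Cell-free plates of MEM plus 10% FBS received 23 nL compound or DMSO vehicle; blue-channel (405/460 nm) intensity scored against triamterene as reference fluorophore.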

[14] = qHTS assay to test for compound auto fluorescence at 535 nm (green) in HepG2 cell free culture (AID 720686)
[15] = qHTS assay to test for compound auto fluorescence at 460 nm (blue) in HepG2 cells (AID 720687)
Method in brief: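 Blue-channel autofluorescence (Ex/Em 405/460 nm, triamterene-equivalent) was measured after 1 hr compound exposure at 37 C, 5% CO2. Cells were HepG2, plated overnight at 37 C in MEM plus 10% FBS.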

[16] = qHTS assay for small molecule disruptors of the mitochondrial membrane potential (AID 720635); further: potency means the concentration at half of the fitted maximal effect
Method in brief: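 Mitochondrial membrane potential tracked with Mito-MPS dye, red aggregates (ex 540/em 590 nm) against green monomers (ex 490/em 535 nm). Compound treatment 1 hr at 37C, dye 30 min in HepG2.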

[17] = qHTS assay to test for compound auto fluorescence at 590 nm (red) in HepG2 cells (AID 720674)
Method in brief: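 We screened compounds on adherent HepG2 cells, incubating them for an hour at 37 C in 5% CO2 before reading emission at 590 nm under 540 nm excitation; values reflect equivalence to Rose Bengal sodium fluorescence.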

[18] = qHTS assay to test for compound auto fluorescence at 460 nm (blue) in HEK293 cells (AID 720678)
Method in brief: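 Intrinsic compound fluorescence is recorded in live HEK293 cultures after overnight incubation at 37C, 5% CO2, using excitation 405 nm and emission 460 nm. Values are referenced to triamterene.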

[19] = biological target: Glucocorticoid receptor (Homo sapiens) (UniProt P04150); experiment: qHTS assay to identify small molecule agonists of the glucocorticoid receptor (GR) signaling pathway (AID 720691; active means well fitted activation curve with a large enough effect in the signal ratio in the repeat runs, not every such curve was filed as active; the % refers to the signal ratio)
Method in brief: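 Measures GR pathway activation through a GRE-beta-lactamase reporter stably integrated in HeLa cells, with 18 h compound treatment at 37 C and fluorescence detection using a FRET substrate.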

[20] = biological target: Glucocorticoid receptor (Homo sapiens) (UniProt P04150); experiment: qHTS assay to identify small molecule antagonists of the glucocorticoid receptor (GR) signaling pathway (AID 720692; active means well fitted inhibition curve with a large enough effect in the signal ratio in the repeat runs, not every such curve was filed as active; the % refers to the signal ratio)
Method in brief: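 Tox21 10K library screened in concentration-response for blockade of dexamethasone (5 nM final)-induced GRE-bla reporter activity in HeLa cells; 18 h treatment, fluorescence read.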

Glucocorticoid receptor (Homo sapiens), sequence (P04150 whole entry, looked up): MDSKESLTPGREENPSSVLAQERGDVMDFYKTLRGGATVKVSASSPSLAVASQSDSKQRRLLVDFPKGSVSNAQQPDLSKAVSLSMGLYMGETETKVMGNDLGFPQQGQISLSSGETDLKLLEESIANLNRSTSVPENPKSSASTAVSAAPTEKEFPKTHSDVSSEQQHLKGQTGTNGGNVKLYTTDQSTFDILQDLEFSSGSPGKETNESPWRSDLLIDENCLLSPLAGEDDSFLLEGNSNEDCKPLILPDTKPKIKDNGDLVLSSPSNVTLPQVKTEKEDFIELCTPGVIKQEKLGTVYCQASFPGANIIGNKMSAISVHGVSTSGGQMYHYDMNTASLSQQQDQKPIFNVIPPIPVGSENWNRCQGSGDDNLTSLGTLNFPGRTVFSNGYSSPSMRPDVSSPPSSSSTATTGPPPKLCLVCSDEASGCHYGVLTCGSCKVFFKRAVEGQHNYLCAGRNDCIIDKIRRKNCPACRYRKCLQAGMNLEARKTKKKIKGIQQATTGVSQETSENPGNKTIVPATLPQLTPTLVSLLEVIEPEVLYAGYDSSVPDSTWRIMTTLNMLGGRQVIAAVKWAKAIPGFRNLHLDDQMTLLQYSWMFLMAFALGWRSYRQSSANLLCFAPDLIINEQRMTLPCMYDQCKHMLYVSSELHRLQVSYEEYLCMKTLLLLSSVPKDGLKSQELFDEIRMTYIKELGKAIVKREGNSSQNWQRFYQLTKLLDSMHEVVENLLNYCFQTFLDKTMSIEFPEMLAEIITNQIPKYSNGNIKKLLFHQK

For `O=c1[nH]c2ccc(Cl)cc2o1`, the Potency [1] was “inactive”, the Potency [2] was “inactive” and the Potency [3] was “inactive”. The Potency [4] was “inactive”, the Potency [5] was “inactive” and the outcome [6] was “inactive”. The outcome [7] was “inactive”, the outcome [8] was “inactive” and the Potency [9] was “inactive”. For the same compound, the outcome [10] was “inactive”, the outcome [11] was “inactive” and the outcome [12] was “inactive”. The Potency [13] was “inactive”, the outcome [14] was “inactive” and the Potency [15] was “inactive”.

With `C/C=C(/C(=C/C)c1ccc(O)cc1)c1ccc(O)cc1` the Potency [1] was 3200 nM (active), the Potency [2] was “inactive” and the Potency [4] was “inactive”. For the same compound, the Potency [5] was “inactive”, the Potency [16] was 9020 nM (active) and the fluorescence, relative to Rose Bengal [17] was 0.479% [at 18.6 µM]. The fluorescence, % of fluorescein control [6] was 0.154% [at 18.6 µM], the fluorescence, % of triamterene [18] was 0.118% [at 18.6 µM] and the fluorescence, % of fluorescein [8] was 0.128% [at 18.6 µM]. It also gave a fluorescence, % of fluorescent control [9] of 0.115% [at 18.6 µM], an activity change [10] of -0.004% [at 18.6 µM] and a fluorescence, % of fluorescent control [11] of 0.121% [at 18.6 µM]. The fluorescence, % of Rose Bengal [12] was 0.0319% [at 18.6 µM], the fluorescence, % of fluorescent control [13] was -0.0042% [at 18.6 µM] and the fluorescence, % of fluorescent control [15] was 0.0165% [at 18.6 µM]. The Potency [19] was “inactive”.

For `COc1ccccc1N1CCN(CCCCNC(=O)c2ccc(-c3ccc(C(C)=O)cc3)cc2)CC1`, the Potency [1] was “inactive”, the Potency [2] was “inactive” and the Potency [4] was “inactive”. The Potency [5] was “inactive”, the Potency [16] was “inactive” and the outcome [6] was “inactive”. The Potency [18] was “inactive”, the outcome [8] was “inactive” and the Potency [9] was “inactive”. The outcome [10] was “inactive”, the outcome [11] was “inactive” and the outcome [12] was “inactive”. The Potency [13] was “inactive”, the outcome [14] was “inactive” and the Potency [15] was “inactive”. For the same compound, the Potency [20] was “inactive”.

In the case of `CN1CCCN=C1COC(=O)C(O)(c1ccccc1)C1CCCCC1` (centres undefined), the Potency [1] is reported as “inactive”, the Potency [2] is reported as “inactive” and the Potency [3] is reported as “inactive”. For the same compound, the Potency [4] was “inactive”, the Potency [5] was “inactive” and the outcome [6] was “inactive”. The Potency [18] was “inactive”, the outcome [7] was “inactive” and the outcome [8] was “inactive”. For the same compound, the Potency [9] was “inactive”, the outcome [10] was “inactive” and the outcome [11] was “inactive”. The Potency [13] was “inactive”, the outcome [14] was “inactive” and the Potency [15] was “inactive”. For the same compound, the Potency [19] was “inactive” and the Potency [20] was “inactive”.

In the case of `CCCCCCNC(=O)n1cc(F)c(=O)[nH]c1=O`, the Potency [1] is reported as 1500 nM (active), the Potency [3] is reported as 668 nM (active) and the Potency [4] is reported as “inactive”. For the same compound, the Potency [5] was “inactive”, the outcome [17] was “inactive” and the outcome [6] was “inactive”. For the same compound, the Potency [18] was “inactive”, the outcome [7] was “inactive” and the outcome [8] was “inactive”. For the same compound, the Potency [9] was “inactive”, the outcome [10] was “inactive” and the outcome [11] was “inactive”. For the same compound, the Potency [13] was “inactive”, the outcome [14] was “inactive” and the Potency [15] was “inactive”.

In the case of `Clc1cc(Cl)nc(Cl)n1`, the Potency [1] is reported as “inactive”, the Potency [3] is reported as “inactive” and the Potency [5] is reported as “inactive”. The Potency [16] was “inactive”, the outcome [17] was “inactive” and the outcome [6] was “inactive”. For the same compound, the Potency [18] was “inactive”, the outcome [7] was “inactive” and the outcome [8] was “inactive”. The Potency [9] was “inactive”, the outcome [10] was “inactive” and the outcome [11] was “inactive”. The outcome [12] was “inactive”, the Potency [13] was “inactive” and the outcome [14] was “inactive”. The Potency [15] was “inactive”.

In the case of `CC(=O)Nc1ccc(C)cc1C`, the Potency [1] is reported as “inactive”, the Potency [2] is reported as “inactive” and the Potency [3] is reported as “inactive”. For the same compound, the Potency [4] was “inactive”, the Potency [5] was “inactive” and the outcome [6] was “inactive”. For the same compound, the Potency [18] was “inactive”, the outcome [8] was “inactive” and the outcome [10] was “inactive”. The outcome [11] was “inactive”, the outcome [12] was “inactive” and the Potency [13] was “inactive”. For the same compound, the outcome [14] was “inactive” and the Potency [15] was “inactive”.
